PubChem BioAssay
Values joined by “and” are separate entries in the source; they are usually repeats but may differ in a detail not shown here. Identical values can stand only once. Records with an inconclusive call do not appear. Active and inactive are the calls of the source.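 The calls were made as follows, unless noted: active = normalized viability below 100% at a tested concentration; inactive = the rest.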

Key:
[1] = growth inhibition of DIPG glioma cells, dose response, cell-based, SU-DIPG-XVII, MIPE5.0, CellTiter-Glo, qHTS (AID 1347060; cut-off not given, nearly all actives have AC50 up to about 26 µM;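 also: cells exposed to compound for 48 hours before viability readout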); settings: SU-DIPG-XVII viability, CellTiter-Glo ATP luminescence
[2] = growth inhibition of DIPG glioma cells, dose response, cell-based, JHH-DIPG-1, MIPE4.0, CellTiter-Glo, qHTS (AID 1347062; cut-off not given, nearly all actives have AC50 up to about 27 µM;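 also: cells exposed to compound for two days before readout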); settings: JHH-DIPG-1 viability, CellTiter-Glo ATP luminescence
[3] = growth inhibition of DIPG glioma cells, dose response, cell-based, SU-DIPG-IV, MIPE4.0, CellTiter-Glo, qHTS (AID 1347063; cut-off not given, nearly all actives have AC50 up to about 30 µM;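 also: compound exposure lasted 48 hours before the viability readout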); settings: SU-DIPG-IV viability, CellTiter-Glo ATP luminescence
[4] = growth inhibition of DIPG glioma cells, dose response, cell-based, SU-DIPG-XIII, MIPE5.0, CellTiter-Glo, qHTS (AID 1347064; cut-off not given, nearly all actives have AC50 up to about 23 µM;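 also: cells exposed to compound for 48 hours before the viability read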); settings: SU-DIPG-XIII viability, CellTiter-Glo ATP luminescence
[5] = viability loss in pontine glioma line – cell-based, SU-DIPG-XXV, MIPE5.0, CellTiter-Glo, qHTS, dose response (AID 1347065; cut-off not given, nearly all actives have AC50 up to about 26 µM;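 also: cells exposed to compound for 48 hours before ATP readout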); settings: CellTiter-Glo ATP luminescence
[6] = SU-DIPG-VI glioma cell viability, MIPE4.0 library, CellTiter-Glo luminescence, qHTS (AID 1347066; cut-off not given, nearly all actives have AC50 up to about 30 µM;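 also: cells exposed to compound for 48 hours before readout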); settings: CellTiter-Glo ATP luminescence
[7] = sensitizers of A549 cells to miR-34 induction, primary screen, imaging, A549 dox-inducible miR-34, nuclei and caspase counts (AID 1347080;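 active = compounds whose cell count with miR-34 switched on is under 0.7 times the count with it off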); settings: A549 miR-34 inducible, Hoechst nuclei count, 48 h
[8] = modifiers of HSF1 nuclear foci, imaging, Selleck Cancer Library (AID 1347162; in the data active = plate-normalised HSF1 focus index below about 0.46); settings: human cells, at 10 µM; SSMD: measured here: HSF1 foci SSMD mean; cell count: measured here: cell number; plate-normalised HSF1 focus index: stronger effect = lower value
[9] = survival rescue of mitochondrial mutant cells in low glucose, primary screen, MELAS cybrids, Rieske KO mouse fibroblasts, CellTiter-Glo (AID 1508586;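 active = mean z-score across replicates of 1.96 or higher in either the MELAS or the Rieske mutant cell line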;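 also: z relative to plate mean and SD of compound and empty wells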)
[10] = ovarian cancer cell viability with rucaparib, profiling panel, oncology-focused library, rucaparib conditional (AID 1508598); settings: patient-derived ovarian cancer cells, CellTiter-Glo viability, 144 h, stronger effect = lower value
[11] = JHH-DIPG-1 glioma cell viability, MIPE5.0 library, CellTiter-Glo luminescence, qHTS (AID 1347067; cut-off not given, nearly all actives have AC50 up to about 26 µM;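 also: cells exposed to compound for 48 hours before readout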); settings: JHH-DIPG-1 glioma viability, CellTiter-Glo ATP luminescence
[12] = SU-DIPG-XXV glioma cell viability, MIPE5.0 library, qHTS (AID 1347068; cut-off not given, nearly all actives have IC50 up to about 30 µM;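 also: cells exposed to compound for 48 hours before viability readout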)
[13] = stronger effect = lower value, cell number ratio, induced over uninduced
[14] = measured here: relative caspase fold change +Dox/-Dox
[15] = measured here: total cells with miR-34 induction, stronger effect = lower value
[16] = measured here: total cells without miR-34 induction
[17] = MELAS cybrid survival, CellTiter-Glo 48 h, stronger effect = higher value
[18] = Rieske KO mouse fibroblast survival, CellTiter-Glo 72 h
[19] = at 0.000305 µM, OCI-C5x cells, with rucaparib 10 µM, 100% = cells with rucaparib alone
[20] = at 0.000305 µM, OCI-C5x cells, without rucaparib
[21] = at 0.000305 µM, OCI-P5x cells, with rucaparib 20 µM, 100% = cells with rucaparib alone
[22] = at 0.000305 µM, OCI-P5x cells, without rucaparib
[23] = at 0.00122 µM, OCI-C5x cells, with rucaparib 10 µM, 100% = cells with rucaparib alone
[24] = at 0.00122 µM, OCI-C5x cells, without rucaparib
[25] = at 0.00122 µM, OCI-P5x cells, with rucaparib 20 µM, 100% = cells with rucaparib alone
[26] = at 0.00122 µM, OCI-P5x cells, without rucaparib
[27] = at 0.00488 µM, OCI-C5x cells, with rucaparib 10 µM, 100% = cells with rucaparib alone
[28] = at 0.00488 µM, OCI-C5x cells, without rucaparib
[29] = at 0.00488 µM, OCI-P5x cells, with rucaparib 20 µM, 100% = cells with rucaparib alone
[30] = at 0.00488 µM, OCI-P5x cells, without rucaparib
[31] = at 0.0195 µM, OCI-C5x cells, with rucaparib 10 µM, 100% = cells with rucaparib alone
[32] = at 0.0195 µM, OCI-C5x cells, without rucaparib
[33] = at 0.0195 µM, OCI-P5x cells, with rucaparib 20 µM, 100% = cells with rucaparib alone
[34] = at 0.0195 µM, OCI-P5x cells, without rucaparib
[35] = at 0.0781 µM, OCI-C5x cells, with rucaparib 10 µM, 100% = cells with rucaparib alone
[36] = at 0.0781 µM, OCI-C5x cells, without rucaparib
[37] = at 0.0781 µM, OCI-P5x cells, with rucaparib 20 µM, 100% = cells with rucaparib alone
[38] = at 0.0781 µM, OCI-P5x cells, without rucaparib
[39] = at 0.313 µM, OCI-C5x cells, with rucaparib 10 µM, 100% = cells with rucaparib alone
[40] = at 0.313 µM, OCI-C5x cells, without rucaparib
[41] = at 0.313 µM, OCI-P5x cells, with rucaparib 20 µM, 100% = cells with rucaparib alone
[42] = at 0.313 µM, OCI-P5x cells, without rucaparib
[43] = at 1.25 µM, OCI-C5x cells, with rucaparib 10 µM, 100% = cells with rucaparib alone
[44] = at 1.25 µM, OCI-C5x cells, without rucaparib
[45] = at 1.25 µM, OCI-P5x cells, with rucaparib 20 µM, 100% = cells with rucaparib alone
[46] = at 1.25 µM, OCI-P5x cells, without rucaparib
[47] = at 5 µM, OCI-C5x cells, with rucaparib 10 µM, 100% = cells with rucaparib alone
[48] = at 5 µM, OCI-C5x cells, without rucaparib
[49] = at 5 µM, OCI-P5x cells, with rucaparib 20 µM, 100% = cells with rucaparib alone
[50] = at 5 µM, OCI-P5x cells, without rucaparib

CC(C)c1ccccc1Cc1cc(C(=O)Nc2ccc(S(=O)(=O)c3ccccc3C(C)(C)C)cc2)c(O)c(O)c1O
0.84: fold change [7, 14]
7240: cell count [8]
2090: cell count [7, 15]
inactive: fold change [7, 13] 0.928 | plate-normalised HSF1 focus index [8] 0.912 | viability [10, 19] 105% | viability [10, 20] 115% | viability [10, 21] 124% | viability [10, 22] 124% | viability [10, 23] 103% | viability [10, 24] 119% | viability [10, 25] 117% | viability [10, 26] 116% | viability [10, 27] 113% | viability [10, 28] 116% | viability [10, 29] 117% | viability [10, 30] 121% | viability [10, 31] 110% | viability [10, 32] 109% | viability [10, 33] 118% | viability [10, 34] 114% | viability [10, 35] 110% | viability [10, 36] 111% | viability [10, 37] 119% | viability [10, 38] 114% | viability [10, 39] 101% | viability [10, 40] 112% | viability [10, 41] 112% | viability [10, 42] 110% | viability [10, 43] 106% | viability [10, 44] 118%
-0.101: z-score [9, 18]
-1.79: SSMD [8]
2260: cell count [7, 16]
active: AC50 [1] 23.5 µM | AC50 [2] 23.5 µM | AC50 [3] 23.5 µM | AC50 [4] 20.9 µM | AC50 [5] 23.5 µM | AC50 [6] 9.35 µM | z-score [9, 17] 2.95 | viability [10, 45] 98.8% | viability [10, 46] 97.4% | viability [10, 47] 21.8% | viability [10, 48] 90.4% | viability [10, 49] 10.9% | viability [10, 50] 21.5%

COc1cc2c(Nc3ccc(Cl)c(Cl)c3F)ncnc2cc1OCC1C[C@@H]2CN(C)C[C@@H]2C1 (stereo partly drawn)
active: AC50 [1] 5.25 µM | AC50 [2] 18.7 µM | AC50 [3] 6.62 µM | AC50 [4] 8.33 µM | AC50 [5] 7.42 µM and 8.33 µM | AC50 [11] 4.68 µM and 2.35 µM | IC50 [12] 18.6 µM and 16.6 µM

CCN1CCN(c2ccc(Nc3cc(N(C)C(=O)Nc4c(Cl)c(OC)cc(OC)c4Cl)ncn3)cc2)CC1
active: AC50 [1] 0.235 µM | AC50 [2] 23.5 µM | AC50 [3] 33.2 µM | AC50 [4] 0.332 µM | AC50 [5] 0.209 µM | AC50 [11] 8.33 µM

C[C@@H](Oc1cc(-c2cnn(C3CCNCC3)c2)cnc1N)c1c(Cl)ccc(F)c1Cl
5640: cell count [8]
inactive: plate-normalised HSF1 focus index [8] 0.639 | viability [10, 19] 129% | viability [10, 20] 131% | viability [10, 21] 112% | viability [10, 22] 105% | viability [10, 23] 124% | viability [10, 24] 125% | viability [10, 25] 103% | viability [10, 26] 107% | viability [10, 27] 136% | viability [10, 28] 133% | viability [10, 29] 106% | viability [10, 30] 104% | viability [10, 31] 123% | viability [10, 32] 121% | viability [10, 35] 125% | viability [10, 36] 121% | viability [10, 37] 103% | viability [10, 39] 118% | viability [10, 40] 124% | viability [10, 41] 101% | viability [10, 43] 117% | viability [10, 44] 116%
-10.4: SSMD [8]
active: AC50 [1] 4.68 µM | AC50 [2] 16.6 µM | AC50 [3] 14.8 µM | AC50 [4] 2.63 µM | AC50 [5] 1.66 µM | AC50 [6] 20.9 µM | AC50 [11] 8.33 µM | IC50 [12] 4.68 µM | viability [10, 33] 98.3% | viability [10, 34] 96.4% | viability [10, 38] 98.8% | viability [10, 42] 94.2% | viability [10, 45] 72.6% | viability [10, 46] 79.6% | viability [10, 47] 10.7% | viability [10, 48] 91.2% | viability [10, 49] 6.65% | viability [10, 50] 13.1%

O=C(Nc1cn[nH]c1-c1nc2ccc(CN3CCOCC3)cc2[nH]1)NC1CC1
1110: cell count [7, 16]
1190: cell count [7, 15]
inactive: fold change [7, 13] 1.08 | viability [10, 19] 103% | viability [10, 20] 125% | viability [10, 21] 120% | viability [10, 22] 122% | viability [10, 23] 128% | viability [10, 24] 132% | viability [10, 25] 111% | viability [10, 26] 116% | viability [10, 27] 116% | viability [10, 28] 119% | viability [10, 29] 116% | viability [10, 30] 118% | viability [10, 31] 102% | viability [10, 32] 111% | viability [10, 33] 120% | viability [10, 34] 105% | viability [10, 36] 108% | viability [10, 37] 111% | viability [10, 40] 104% | viability [10, 41] 109% | viability [10, 45] 118%
-1.89: z-score [9, 18]
0.829: fold change [7, 14]
active: AC50 [1] 1.66 µM | AC50 [2] 10.5 µM | AC50 [3] 1.32 µM | AC50 [4] 5.9 µM | AC50 [5] 0.661 µM | AC50 [11] 1.86 µM | IC50 [12] 8.33 µM | z-score [9, 17] 2.04 | viability [10, 35] 82% | viability [10, 38] 76.9% | viability [10, 39] 89.8% | viability [10, 42] 66.7% | viability [10, 43] 36.1% | viability [10, 44] 48.8% | viability [10, 46] 53.2% | viability [10, 47] 26.8% | viability [10, 48] 18.2% | viability [10, 49] 39.6% | viability [10, 50] 18.8%
